The values below come from PubChem BioAssay (NCI).

This is part of a sample that, as a whole, favours compounds with a hit. Of some 79,000 tested, about 15% had one in any assay. A number with no mark means an inactive call. Active and inactive are the calls of the source. No stated cut-off is given here; in the data, active means growth inhibition above about 70%; inactive means the rest.

The nature of assay [1]: NCI Yeast Anticancer Drug Screen. Data for the rad50 strain (AID 155).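 Further: 0% = growth of vehicle-only cultures of the same strain.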 The conditions noted are these: S. cerevisiae rad50 strain growth inhibition; at 50.0 µM; active compounds read high. In outline:
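Readout: growth inhibition relative to vehicle-treated cultures. Compound exposure was carried out in a genetically defined yeast strain deficient in DNA damage repair.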

Assay [2] can be described thus: NCI Yeast Anticancer Drug Screen. Data for the mec2-1 strain (AID 157). Particulars: S. cerevisiae mec2-1 strain, at 50.0 µM, active compounds read high. In outline:
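Yeast mec2-1 mutant treated with compound. Readout: growth inhibition vs vehicle controls.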

Assay [3] can be described thus: NCI Yeast Anticancer Drug Screen. Data for the sgs1 mgt1 strain (AID 161).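 Further: 0% = growth of cultures given vehicle only.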 The conditions noted are these: S. cerevisiae sgs1 mgt1 strain, at 50.0 µM, active compounds read high. In outline: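 Test agents were incubated with a DNA-repair-mutant yeast strain. Growth was then read and compared against vehicle-treated controls.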
Assay [4] is described as follows: NCI Yeast Anticancer Drug Screen. Data for the cln2 rad14 strain (AID 165).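 Further: 0% = growth equal to vehicle treated cultures.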 Particulars: S. cerevisiae cln2 rad14 strain, at 50.0 µM, active compounds read high. In outline: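 cln2 rad14 yeast strain; compound exposure; growth inhibition read vs vehicle controls.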
A short description of assay [5]: NCI Yeast Anticancer Drug Screen. Data for the bub3 strain (AID 167). The conditions noted are these: S. cerevisiae bub3 mutant strain, at 50.0 µM, active compounds read high. In outline:
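Readout: yeast growth inhibition, expressed relative to vehicle-only wells. The test organism is a mutant strain from a panel with lesions in DNA repair or checkpoint genes.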

Assay [6] can be described thus: NCI Yeast Anticancer Drug Screen. Data for the mlh1 rad18 strain (AID 175). Particulars: S. cerevisiae mlh1 rad18 strain growth inhibition; at 50.0 µM; active compounds read high. The method, boiled down: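 Yeast w/ defined DNA-repair lesions; compound exposure; growth vs vehicle controls → % inhibition.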

As for `Cc1ccc(S(=O)(=O)Oc2ccccc2OS(=O)(=O)c2ccc(C)cc2)cc1`, the growth inhibition in assay [1] is 3.4%; in assay [2], 2.35%; in assay [3], -13.9%; in assay [4], -4.1%; in assay [5] it was -5%; in assay [6] it was 0.75%.
Consider `OC1c2ccccc2-c2ccccc21`, for which the growth inhibition is 35.6% in assay [1]; 0.95% in assay [2]; -15.4% in assay [3]; -22.3% in assay [4]; 6.8% in assay [5]; 25.2% in assay [6].
For the compound `CC(O)(CNS(=O)(=O)c1ccccc1)c1ccccc1` (stereo not given), the growth inhibition in assay [1] was 14.2%; in assay [2], 8.8%; in assay [3] it was 0.6%; in assay [4] it was -36.9%; in assay [5], -31.2%; in assay [6], -16.6%.
For the compound `Cc1ccnc(=S)[nH]1`, the growth inhibition is 16.9% in assay [1]; 5.45% in assay [2]; 33.1% in assay [3]; 13.3% in assay [4]; 23.6% in assay [5]; 18.3% in assay [6].
`COc1ccc2c(c1)OCc1c-2oc2ccccc2c1=O`: the growth inhibition in assay [1] was -24.8%; in assay [2] it was -4.55%; in assay [3], -10.9%; in assay [4], -25.4%; in assay [5] it was -3.95%; in assay [6], -5.3%.
On to `CC(=O)NC(CSCC(=O)c1ccccc1)C(=O)O` (stereo not given), for which the growth inhibition was -12.6% in assay [1]; -8% in assay [2]; -10.3% in assay [3]; -6.05% in assay [4]; -18.8% in assay [5]; -3.5% in assay [6].
Turning to `CC1CN(C(=O)Nc2ccc([N+](=O)[O-])cc2)CC(C)O1` (stereo not given), the growth inhibition was -16.1% in assay [1]; -36.5% in assay [2]; 13.7% in assay [3]; 3.5% in assay [4]; -3.65% in assay [5]; 6.25% in assay [6].
For `NC(=O)C(=O)c1cc(Cl)c(Cl)c(Cl)c1Cl`, the growth inhibition in assay [1] is -12.3%; in assay [2], -13.5%; in assay [3] it was 12.4%; in assay [4], -9%; in assay [5], -5.15%; in assay [6] it was -4.15%.
`CC(C)C(=O)c1ccccc1Cl`: the growth inhibition was 2.85% in assay [1]; -7.05% in assay [2]; -2.45% in assay [3]; -0.35% in assay [4]; 2.7% in assay [5]; -8% in assay [6].
For `Nc1ccccc1N=Cc1c(O)c2ccccc2oc1=O`, the growth inhibition in assay [1] is -8.55%; in assay [2] it was -11%; in assay [3], 2.7%; in assay [4], 4.05%; in assay [5] it was 4.25%; in assay [6], 8.2%.
`O=C(Nc1ccc2ccccc2c1)OC1CCS(=O)(=O)C1` (stereo not given): the growth inhibition in assay [1] was -0.75%; in assay [2], -3.9%; in assay [3], 6.1%; in assay [4], 20.4%; in assay [5], -1.8%; in assay [6], -8.25%.
Take `CN(C)C(=O)c1ccc[n+](CC(=O)NCc2ccccc2)c1`: the growth inhibition was 5.45% in assay [1]; -7.35% in assay [2]; -3.4% in assay [3]; 18.8% in assay [4]; 2.25% in assay [5]; 13.5% in assay [6].
`CN1CCCCCC1`: the growth inhibition in assay [1] is -8.05%; in assay [2], -8.45%; in assay [3] it was 5.95%; in assay [4], -4.95%; in assay [5], -10.9%; in assay [6] it was -0.85%.
As for `CS(=O)(=O)C(CCC(=O)C(c1ccccc1)c1ccccc1)C(=O)c1ccccc1` (stereo not given), the growth inhibition in assay [1] is -7.7%; in assay [2], -11%; in assay [3], -20.5%; in assay [4] it was -39.5%; in assay [5] it was -1.55%; in assay [6] it was -29.2%.
As to `CCCNC(=O)c1nc(SC)sc1NC(=O)c1ccccc1`, the growth inhibition in assay [1] was 10.3%; in assay [2] it was 3.5%; in assay [3], -50.1%; in assay [4], 17.6%; in assay [5], 1.95%; in assay [6], 10.9%.
As to `N#CC1(NC(=O)N(CCCl)N=O)CCCCC1`, the growth inhibition is 4.8% in assay [1]; 1.25% in assay [2]; -0.6% in assay [3]; 5.65% in assay [4]; 9.95% in assay [5]; -27.9% in assay [6].
For `CCCCCCCCCCCCCCCCCC(=O)N1CC[N+](C)(C)CC1`, the growth inhibition is 99.7% (active) in assay [1]; 99.7% (active) in assay [2]; 99.7% (active) in assay [3]; 99% (active) in assay [4]; 99.3% (active) in assay [5]; 99.5% (active) in assay [6].
Consider `COC(=O)N/N=C(/CC1(O)C(=O)Nc2ccc([N+](=O)[O-])cc21)c1ccccc1` (stereo not given), for which the growth inhibition in assay [1] was 48.3%; in assay [2] it was 34.2%; in assay [3], 36.5%; in assay [4], -3.2%; in assay [5], 0.35%; in assay [6], 40.8%.
On to `Cc1ccc(N=Nc2ccc(O)c(CN(C)C)c2)cc1C`, for which the growth inhibition in assay [1] is -26.4%; in assay [2], -29.5%; in assay [3], 48.5%; in assay [4] it was -11%; in assay [5] it was 49%; in assay [6], 36.2%.
With `O=C(O)COc1cc(-c2ccccc2)nc2ccc(F)cc12`, the growth inhibition in assay [1] was -3%; in assay [2] it was 16.6%; in assay [3], 31.5%; in assay [4], 7.25%; in assay [5], 3.1%; in assay [6] it was 10.2%.
